FXN GAA850 act – frataxin GAA850 promoter activation | activation, % at 6 µM | HEK293 lucGAA850 FXN promoter luciferase reporter, 24 h; percent of 10 µM SAHA response | hit rate 0.56% among 360,000 | AID 540364;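 active = activation above the average of all compounds screened plus 3 SD, cutoff fixed separately per campaign, cut at about 7.5% in these data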
AHR activator – activators of human aryl hydrocarbon receptor; AHR-responsive luciferase reporter cells, luminescence; activation, % at 5 µM; hit rate 2.5% among 320,000; AID 2796; in the data active = activation above about 47%
Target sequence (P35869 whole entry, looked up): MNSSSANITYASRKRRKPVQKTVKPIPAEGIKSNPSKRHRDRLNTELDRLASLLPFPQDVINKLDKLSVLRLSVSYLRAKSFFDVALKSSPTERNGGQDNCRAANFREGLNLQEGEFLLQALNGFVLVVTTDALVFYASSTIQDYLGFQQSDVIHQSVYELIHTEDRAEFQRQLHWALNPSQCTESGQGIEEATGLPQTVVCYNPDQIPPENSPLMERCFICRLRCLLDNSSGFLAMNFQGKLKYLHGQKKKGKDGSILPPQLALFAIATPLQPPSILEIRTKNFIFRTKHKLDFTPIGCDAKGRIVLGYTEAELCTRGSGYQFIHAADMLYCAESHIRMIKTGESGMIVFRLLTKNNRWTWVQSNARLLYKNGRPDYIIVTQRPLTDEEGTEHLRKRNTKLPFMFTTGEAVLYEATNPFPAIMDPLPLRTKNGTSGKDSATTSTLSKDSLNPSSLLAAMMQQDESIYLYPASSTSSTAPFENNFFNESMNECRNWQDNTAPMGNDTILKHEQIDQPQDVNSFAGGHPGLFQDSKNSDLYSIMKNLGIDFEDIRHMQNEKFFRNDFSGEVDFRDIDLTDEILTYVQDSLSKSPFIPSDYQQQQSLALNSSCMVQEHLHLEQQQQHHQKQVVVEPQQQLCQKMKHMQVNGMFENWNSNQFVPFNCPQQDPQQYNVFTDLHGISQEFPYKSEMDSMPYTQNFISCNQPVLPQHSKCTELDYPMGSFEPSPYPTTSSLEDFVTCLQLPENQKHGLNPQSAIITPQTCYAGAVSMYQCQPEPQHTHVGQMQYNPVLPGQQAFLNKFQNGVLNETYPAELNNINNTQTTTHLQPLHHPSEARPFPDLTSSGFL
NR0B1 inh – inhibitors of human orphan nuclear receptor DAX1 (NR0B1) | AID 504766 | inhibition, % at 6.75 µM | P51843 | hit rate 0.99% among 340,000 | HEK293 Gal4-DAX1 luciferase reporter, luminescence;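 active = inhibition above the mean over all tested compounds plus 3 SD, cut at about 4.2% in these data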;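 also: inhibition shows as a rise in luminescence from relieved DAX1 repression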
HSF-1 act – increases HSF-1 driven luciferase reporter signal; NIH3T3-HGL HSF-1 luciferase reporter, MG132, 8 h; 100% = twice DMSO control signal; hit rate 1.7% among 300,000; activation, % at 9 µM; AID 504408;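 active = mean replicate activation of at least 50% with a set share of replicates each reaching 50%; inconclusive = only one of those two conditions met; inactive = mean below 50% and too few replicates reaching it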
HSF1 inh – HSF1 inhibition. hit rate 0.77% among 300,000. activity change, negative = inhibition, % at 7.5 µM (by protocol). NIH3T3-HGL HSE-luciferase, MG132-induced, luminescence 8 h; hits give low values;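 active = more than half of replicate wells show activity change below -50%, luminescence cut by over half; inconclusive = some wells, but at most half, below -50%; inactive = no replicate well below -50%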;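 also: luciferase reports HSF-1 transcriptional activity via heat shock element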
A number is an active result; i = inactive; ? = inconclusive; nt = no result shown. A selection: hits, their analogues and other compounds. The true share with any hit is near 5.4%.

SMILES	FXN GAA850 act	AHR activator	NR0B1 inh	HSF-1 act	HSF1 inh
O=[N+]([O-])c1ccc(Cl)c(/C=N/n2c(-c3ccncc3)n[nH]c2=S)c1	i	i	i	243	i
COc1ccc(OC)c(/C=C/C(=O)NC2=NCCS2)c1	i	i	i	i	i
CCc1ccc(Nc2nnc(SCC(=O)Nc3sccc3C(N)=O)s2)cc1	i	60	i	i	i
Cc1cccc(Nc2nc(N)c([N+](=O)[O-])c(N3CCOCC3)n2)c1	i	i	i	i	i
Cn1ccnc1C1CCCCN1C(=O)c1cc(COc2ccc(F)cc2Cl)on1 (centres undefined)	i	i	nt	i	-77
O=C(COC(=O)c1cccc(Br)c1)Nc1ccc2[nH]c(=O)[nH]c2c1	i	i	i	i	i
COc1ccc(C(=O)N/N=C/c2sc(N3CCOCC3)nc2-c2ccccc2)cc1OC	i	i	i	i	i
COc1ccc(-c2coc3cc(OC(C)=O)ccc3c2=S)cc1	i	nt	4.5	nt	nt
CC(C)Cn1cc(C(=O)NCCCN2CCC(C)CC2)c2c3ccccc3n(C)c2c1=O	i	i	5.3	i	i
CCOc1ccccc1CSc1nc2ccccc2[nH]1	i	54	i	i	i
Cn1cc(Br)c(C(=O)Nc2sc3c(c2C(N)=O)CCCC3)n1	i	i	i	i	i
O=C(Nc1cccc(Cl)c1)N1CCOCC1	i	i	i	i	-55
Cc1ccc2nc(Cl)c(C#N)cc2c1	i	i	i	i	i
CCCCCC(=O)NCc1c(C(F)(F)F)nn(C)c1N1CCOCC1	i	i	i	i	i
COn1c(-c2ccc(Cl)cc2)nc2ccc(Cl)cc21	i	i	i	111	i
CCSc1nnc(NC(=O)CSc2nnc(C)c(=O)n2N)s1	i	i	i	i	i
O=C(CCCC(=O)N(c1ccc2c(c1)OCCO2)C(C(=O)NC1CCCCC1)c1ccc(Cl)cc1)Nc1ccccn1 (centres undefined)	i	i	i	i	-65.9
CC1(C(=O)NS(=O)(=O)c2ccc(Cl)s2)CCN1C(=O)Cc1ccc(Cl)cc1Cl (centres undefined)	i	nt	nt	nt	nt
COc1ccc2c(C)cc(N3CCCCCC3)nc2c1	i	i	i	?	i
COc1c(Cl)cc(Cl)cc1/C=C/C(=O)c1ccc(NC(=O)c2cccs2)cc1	i	i	i	115	i
C=CCSc1nc2ccccc2n1C(=O)/C=C/c1ccc(OC)c(OC)c1	i	i	i	70.6	i
CCn1cnc2cc(NCc3ccc(N(C)C)cc3)ccc21	i	i	i	i	i
O=c1c2ccccc2oc2ccc(Oc3ccccc3)cc12	i	i	5.1	i	i
CC(OC(=O)c1ccc(Cl)nc1)C(=O)Nc1ccc2c(c1)OCO2 (centres undefined)	i	i	i	nt	nt
CC(C)CNC(=O)c1c(F)c(F)c(F)c(F)c1F	i	i	i	i	i
SMILES	FXN GAA850 act	AHR activator	NR0B1 inh	HSF-1 act	HSF1 inh
CC(=O)OCC(=O)C1(O)CCC2C3CCC4=CC(=O)CCC4(C)C3(F)C(O)CC21C (centres undefined)	i	nt	i	nt	nt
O=C(CNC(=O)c1cccs1)c1ccc([N+](=O)[O-])cc1	i	78	i	i	i
CCc1ccccc1NC(=O)Nc1cccs1	i	50.0	i	i	i
CC1CCc2nc(NC(=O)CN3CCN(c4ccc(F)cc4)CC3)sc2C1 (centres undefined)	i	i	6.6	i	i
N#CC1=C(N)NC(SCC(=O)Nc2ccccc2)=C(C#N)C12CCCC2	i	71	i	i	i
O=C1CC(NS(=O)(=O)c2ccc3ccccc3c2)CN1c1ccccc1 (centres undefined)	i	i	i	i	i
Cc1ccc(NC(=O)c2ccc(Nc3c([N+](=O)[O-])cc([N+](=O)[O-])cc3[N+](=O)[O-])cc2)cc1	i	i	i	i	-71
Cc1cc(C)c2c(c1)N[C@H](c1cccs1)[C@@H]1CCO[C@H]21	i	i	i	i	i
COc1ccc(-c2cc(C(=O)Nc3ccccc3F)on2)cc1	i	i	i	54.0	i
CCCCN1C(=S)NC[C@@H]1c1ccccc1	i	i	i	i	i
Cc1cc(C(=O)OCC(=O)N2CCc3ccccc32)ccc1[N+](=O)[O-]	i	i	i	nt	nt
Cc1ccc(C(=O)O/N=C(\N)c2ccccn2)c(Cl)c1	i	i	i	i	-84
Clc1ccc(OCCn2c(-c3ccco3)nc3ccccc32)cc1	i	i	i	137	i
O=C(CSc1nc2cc(Cl)ccc2c(=O)n1Cc1ccco1)Nc1ccc(S(=O)(=O)N2CCOCC2)cc1	i	i	i	79	i
CCN(CC)S(=O)(=O)c1cccc(C(=O)OCC(=O)NCc2ccccc2OC)c1	i	i	i	i	i
CC(NC(=O)CCN1C(=O)c2ccccc2C1=O)c1ccccc1 (centres undefined)	i	i	4.5	i	i
COc1ccccc1C(=O)Nc1cc(Cl)ccc1O	i	i	i	65	i
CCOC(=O)c1c(C)[nH]c(C(=O)OCC(=O)Nc2ccc(Cl)cn2)c1C	i	i	i	nt	nt
N#Cc1c(SCC(=O)Nc2nncs2)sc2c(O)cc(=O)[nH]c12	i	50	i	i	i
CCN(C(=O)COC(=O)c1ccc(S(=O)(=O)N2CCCc3ccccc32)cc1)C1CCS(=O)(=O)C1 (centres undefined)	i	i	i	i	i
O=C(C1CCC(CNc2c(N3CCCCC3)c(=O)c2=O)CC1)N1CCN(c2ccccn2)CC1 (centres undefined)	i	i	i	i	i
O=C(CCn1c(=S)oc2ccccc21)N1CCCCC1	i	i	i	54	i
NC(=O)c1c(NC(=O)c2ccccc2C(=O)O)sc2c1CCCC2	i	i	i	i	i
COc1ccc(C(=O)Nc2ccc(OCc3ccccc3)cc2)cc1[N+](=O)[O-]	i	i	i	i	-61
CCOC(=O)/C(C#N)=C/C1=C(N2CCOCC2)C(C)(C)OCC1	i	i	4.3	i	i
SMILES	FXN GAA850 act	AHR activator	NR0B1 inh	HSF-1 act	HSF1 inh
COc1ccc(Cl)cc1Nc1nc(-c2cccnc2)cs1	i	i	i	i	i
CSc1ncccc1C(=O)OCC(=O)NC1CCC(C)CC1 (centres undefined)	i	i	i	nt	nt
CCOc1ccc(-c2nc(C#N)c(NCc3ccc4c(c3)OCO4)o2)cc1	i	56	i	i	i
COc1ccc2oc(C(=O)OCC(=O)N(C)CC(=O)Nc3ccc(C)cc3)c(C)c2c1	i	i	i	i	-51
CCCn1c(C)cc(C(=O)COC(=O)c2ccc(Cl)c(S(=O)(=O)N3CCCC3)c2)c1C	i	i	i	i	i
O=C(Nc1ccc(O)cc1)C1CCCN1S(=O)(=O)c1ccc(F)cc1 (centres undefined)	i	78.8	4.6	i	i
CC1(C)CNC(=S)N1Cc1ccccc1	i	nt	4.3	nt	nt
O=C1NC(c2cccs2)Nc2ccccc21 (centres undefined)	i	51.9	i	i	i
COc1ccc(/C=C/c2cc(C(=O)O)c3ccccc3n2)cc1	i	i	i	nt	nt
CC(=NCCc1ccccc1)C1=C(O)CSC1=O	i	48.9	i	i	-79.3
CN(C(=O)c1ccccc1C(=O)OCC(=O)Nc1ccc(S(N)(=O)=O)cc1)c1ccccc1	i	i	i	i	-78.7

High-throughput results deposited in PubChem by several laboratories.
